Source: PubChem BioAssay
L3MBTL1 block = L3MBTL1 (human) inhibition; Potency, µM (doses to about 57.1 µM), for the others: at the top dose activity, negative = inhibition, most hits filed as inhibitors; hit rate 0.66% among 230,000; AlphaScreen L3MBTL1–H3K9me1 peptide binding; also: % is scaled to controls: 0 for no effect and ±100 for the full control effect; nearly all actives have a fitted effect of over 60% in size
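L3MBTL1 50 nM + b-AHA-H3(1-15)K9me1 75 nM, 30 min RT; compound added, 30 min RT; streptavidin donor/Ni-chelate acceptor beads 10 ug/mL each final, 30 min RT dark; AlphaScreen read.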
HP1b binding inh = blocks HP1-beta chromodomain binding to methylated histone tails; P83916; AlphaScreen HP1-beta / biotin-H3K9me3 peptide binding; Potency, µM (highest dose often 114 µM), for the others: at the top dose activity change, negative = inhibition, most hits filed as inhibitors; hit rate 0.56% among 390,000; AID 540317; also: nearly all actives have a fitted effect of over 70% in size
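Compound inhibition of the preformed complex between 50 nM HP1-beta and 50 nM biotinylated H3K9me3 peptide was read by AlphaScreen. Buffer was PBS pH 7.4 with 0.01% Tween-20. Incubations ran 30 min at room temperature, with 10 ug/mL donor/acceptor beads.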
Sfp PPTase inh = blocks B. subtilis Sfp PPTase activity; Q9F4F7; Potency, µM, for inactives: largest response in the series, negative = inhibition, hits mostly inhibitors; Biochemical Sfp PPTase activity, qHTS; hit rate 3.5% among 310,000;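 also: the enzyme is Sfp with the accession as filed and its product quenches rhodamine fluorescence; 0% = enzyme reaction without inhibitor and -100% = no enzyme wells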
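Compounds were incubated with enzyme (final 15 nM) for 15 min at room temperature before substrate addition started the reaction. Fluorescence at 525 nm excitation, 598 nm emission was recorded immediately and after 30 minutes.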
G9a inh = inhibitors of human histone lysine methyltransferase G9a | Q96KQ7 | G9a H3K9 monomethylation, AlphaScreen, 2 h | Potency, µM (top dose mostly 102 µM), for inactives: at the highest dose activity, negative = inhibition, most hits filed as inhibitors | hit rate 8.8% among 350,000; also: % is scaled to controls: 0 for no effect and ±100 for the full control effect; nearly all actives have a fitted effect of over 75% in size
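Enzyme 20 nM + cpd, 15 min RT; add b-H3K9 pep 500 nM / SAM 20 uM; 2 h RT; anti-H3K9me1 Ab 0.5 ug/mL + SA donor / anti-rabbit acceptor beads 20 ug/mL each, 10 min; AlphaScreen read.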
JMJD2A Tudor inh = inhibitors of human JMJD2A Tudor domain. O75164. AlphaScreen JMJD2A-Tudor / H3K4me3 peptide binding. Potency, µM (titrated, usually from 114 µM), without a hit: top-dose activity change, negative = inhibition, usual class: inhibitors. hit rate 4.4% among 390,000; also: % is scaled to controls: 0 for no effect and ±100 for the full control effect; nearly all actives have a fitted effect of over 50% in size
BAZ2B block = BAZ2B (human) inhibition; AlphaScreen BAZ2B-H3K14Ac peptide displacement; Q9UIF8; hit rate 4.4% among 360,000; Potency, µM (series often up to 114 µM), for the others: at the highest dose activity change, negative = inhibition, usual class: inhibitors; also: % is scaled to controls: 0 for no effect and ±100 for the full control effect; nearly all actives have a fitted effect of over 60% in size
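Complex of BAZ2B and biotin-H3K14Ac (50 nM apiece) forms over 30 min at RT, then faces library compounds up to 110 uM for another 30 min; AlphaScreen beads added, 20 min dark incubation, luminescence read.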
Active calls of the source: *; [ ] = another dose, or the depositor's remark. An excerpt weighted towards active compounds, which were near 12% of everything screened. Calls follow the shape of the dose curve; as a rule, active = well fitted curve in the direction sought with a large enough effect; inconclusive = small, poorly fitted or top-dose-only effect, or another doubt; inactive = no such curve, though single readings can be large; an effect the other way counts as inactive or inconclusive. Potency is read from the fitted curve at half-maximal effect.

For CCOc1ccc(Nc2nc(-c3cccc(Cl)c3)c3c(n2)-c2ccccc2OC3)cc1 the results were HP1b binding inh -7%, G9a inh 13µM*, JMJD2A Tudor inh inconclusive and BAZ2B block -39%.
CSc1nn(Cc2cccc(F)c2)c(N(C(C)=O)C(C)=O)c1S(=O)(=O)c1ccccc1 was read as HP1b binding inh 12%, G9a inh 6%[59 µM], JMJD2A Tudor inh -17% and BAZ2B block 2%.
Screening CC(C)N(C(=O)CSc1nc2ccccc2n1Cc1ccccc1)C(C)C returned L3MBTL1 block -3%, HP1b binding inh 44%, Sfp PPTase inh 0%, G9a inh -3%[59 µM], JMJD2A Tudor inh 5% and BAZ2B block 7%.
For C[C@]12CCC(=O)C=C1CC[C@@H]1[C@@H]2[C@@H](O)C[C@]2(C=O)[C@@H](C(=O)CO)CC[C@@H]12 the results were L3MBTL1 block 4%, HP1b binding inh 19%, G9a inh -2%[59 µM], JMJD2A Tudor inh -8% and BAZ2B block -2%.
Screening Cn1cccc1Cc1nnc(SCC(=O)N2CCOCC2)n1CCc1ccccc1 returned L3MBTL1 block -4%, HP1b binding inh 37%, Sfp PPTase inh -4%, G9a inh 45µM*, JMJD2A Tudor inh -27% and BAZ2B block -31%.
For O=C(CN1C(=O)CC(c2ccccc2)=Nc2ccccc21)Nc1ccc(Br)cc1 the results were HP1b binding inh 94%, G9a inh 16%[59 µM], JMJD2A Tudor inh -26% and BAZ2B block 17%.
Screening COc1cc(CNn2cn[nH]c2=S)cc(Cl)c1OCc1ccccc1 returned L3MBTL1 block -2%, HP1b binding inh 3%, Sfp PPTase inh 8%, G9a inh 10µM*, JMJD2A Tudor inh -22% and BAZ2B block -6%.
Screening Cc1ccc(CCNC(=O)c2ccc3c(Cl)c4c(nc3c2)CCCC4)cc1 returned HP1b binding inh 54%, G9a inh -16%[59 µM], JMJD2A Tudor inh 0% and BAZ2B block 1%[57.1 µM].
Screening O=C(NCCC(=O)N1CCN(S(=O)(=O)c2ccc(Cl)cc2)CC1)Nc1ccccc1 returned L3MBTL1 block 1%, HP1b binding inh 8%, G9a inh 50µM*, JMJD2A Tudor inh -17% and BAZ2B block 8%.
`COc1ccccc1CNCC(=O)N1CC(=O)Nc2ccccc21` gave L3MBTL1 block 7%, HP1b binding inh -8%, Sfp PPTase inh -29%, G9a inh 10µM*, JMJD2A Tudor inh 20µM* and BAZ2B block 50µM*.
`CCC(C)NC(=O)c1cc2c(=O)n3cccc(C)c3nc2s1` (stereo not given) gave HP1b binding inh 35%, Sfp PPTase inh 12%, G9a inh 14%, JMJD2A Tudor inh 16% and BAZ2B block 14%.
`CCN(C(=O)CSc1nc2ccccc2n1Cc1cc(C)ccc1C)c1ccccc1` gave HP1b binding inh -14%, G9a inh -13%[59 µM], JMJD2A Tudor inh -13% and BAZ2B block -26%.
For Cc1cccc(S(=O)(=O)c2cn(Cc3ccc(F)cc3)c3cc(N4CCCCC4)c(F)cc3c2=O)c1 the results were HP1b binding inh 32%, G9a inh 10%[59 µM], JMJD2A Tudor inh 0% and BAZ2B block 3%.
Screening CC1CCCC2(C1)NC(=S)c1c(sc3c1CCCC3)N2 (stereo not given) returned HP1b binding inh inconclusive, Sfp PPTase inh 6.3µM*, G9a inh 8.9µM*, JMJD2A Tudor inh 79µM* and BAZ2B block inconclusive.
Cc1cc(C)c(O)c(N)c1 was read as L3MBTL1 block -17%, Sfp PPTase inh 20µM*, G9a inh 2.2µM* and BAZ2B block inconclusive.
Screening CC1=C(C(=O)Nc2ccccc2C(=O)NCCCOC(C)C)SCCO1 returned HP1b binding inh 15%, Sfp PPTase inh 8%, G9a inh 23%, JMJD2A Tudor inh -2% and BAZ2B block 3%.
Screening CCCSc1nc2c([nH]1)c(=O)n(C)c(=S)n2C returned HP1b binding inh 27% and JMJD2A Tudor inh -19%.
Screening COC(=O)c1c(C(=O)OC)c2ccccn2c1C(=O)c1ccccc1 returned L3MBTL1 block 10%, HP1b binding inh 58%, Sfp PPTase inh 11%, G9a inh -10%, JMJD2A Tudor inh 8% and BAZ2B block 0%.
CCCCCCCCSc1nnc2[nH]c(=O)cc(N)n12 was read as HP1b binding inh -17%, Sfp PPTase inh 5%, G9a inh -9%, JMJD2A Tudor inh 11µM* and BAZ2B block -19%.
`COC(=O)C1=C(O)/C(=C\c2cc(C)n(-c3ccc(F)cc3)c2C)N=C1C` gave HP1b binding inh -2%, Sfp PPTase inh inconclusive, G9a inh 35µM* and JMJD2A Tudor inh 40µM*.
Screening O=C(CN1C(=O)c2ccccc2C1=O)Nc1ccc(Cl)cn1 returned HP1b binding inh -4%, Sfp PPTase inh 12%, G9a inh inconclusive, JMJD2A Tudor inh -20%[11.4 µM] and BAZ2B block 1%.
For NCCCC[C@@H]1NC(=O)[C@H](CCC(=O)O)NC(=O)c2cc([N+](=O)[O-])cc(I)c2OCC[C@@H](C(N)=O)NC1=O the results were L3MBTL1 block -11%, HP1b binding inh -7%, Sfp PPTase inh 9%, G9a inh 32µM*, JMJD2A Tudor inh inconclusive and BAZ2B block inconclusive.
Screening C=CCn1c(-c2cccc3ccccc23)n[nH]c1=S returned HP1b binding inh 18%, Sfp PPTase inh 7%, G9a inh inconclusive, JMJD2A Tudor inh 19% and BAZ2B block -33%.
Screening CC1CC(C)CN(C(=O)CSC2=Nc3ccccc3C3=NC(Cc4c[nH]c5ccccc45)C(=O)N23)C1 (stereo not given) returned HP1b binding inh 105%, Sfp PPTase inh -6%, G9a inh inconclusive, JMJD2A Tudor inh -3% and BAZ2B block -1%.
Screening COC(=O)c1ccc(C)c(NC(=O)c2ccc(Cn3cc([N+](=O)[O-])cn3)o2)c1 returned L3MBTL1 block 4%, HP1b binding inh 9%, Sfp PPTase inh 1%, G9a inh 21%[59 µM], JMJD2A Tudor inh -18% and BAZ2B block -3%.
For COc1ccc(Cl)cc1-c1n[nH]c(=S)n1C1CCCCC1 the results were HP1b binding inh 15%, Sfp PPTase inh 12%, G9a inh 1.4µM*, JMJD2A Tudor inh 35µM* and BAZ2B block -20%.
Cc1ccc(C2=C(O)C(=O)C(c3ccc(C)cc3)=C(O)C2=O)cc1 was read as HP1b binding inh -23% and JMJD2A Tudor inh 25µM*.
Screening Cc1nc2ncccn2c1-c1csc(Nc2ccccc2)n1 returned L3MBTL1 block 2%, HP1b binding inh -18%, Sfp PPTase inh 56µM*, G9a inh 25µM*, JMJD2A Tudor inh inconclusive and BAZ2B block -37%.
